Compound activity: PubChem BioAssay, National Center for Advancing Translational Sciences (NCATS)
FUS suppressor: FUS proteinopathy suppression in yeast. Potency, µM (top dose mostly 76.6 µM), most hits filed as activators. actives 0.24% (n = 390,000). S. cerevisiae FUS-expressing, growth rescue, OD600, 24 h; also: nearly all actives have a fitted effect of over 55% in size
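Yeast expressing FUS under galactose induction, OD 0.005 in 2% galactose medium; compounds in a dilution series, 24 h at 30C. Growth rescue by absorbance at 600 nm; CP55940 positive control, DMSO negative.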
Abeta rescue: compounds reversing amyloid beta toxicity in yeast. yeast expressing A-beta42, growth rescue, OD600, 48 h; response scale: 0% DMSO, 100% iron-clioquinol control. Potency, µM (highest dose often 46.1 µM), actives largely listed as activators. actives 0.063% (n = 410,000). AID 1347071; also: nearly all actives have a fitted effect of over 55% in size
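Yeast growth medium received pinned compounds, then yeast cells expressing toxic A-beta were added; plates incubated at 30 C for 48 hr. Growth read as absorbance at 600 nm, normalized to DMSO and equimolar FeCl3 plus clioquinol controls.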
TDP-43 yeast inh: rescues yeast growth from TDP-43 toxicity. TDP-43 expressing yeast growth rescue, BacTiter-Glo, 24 h. Potency, µM (series often up to 46.1 µM), usual class: activators. actives 1.8% (n = 410,000). AID 652104; also: nearly all actives have a fitted effect of over 50% in size
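Yeast expressing TDP-43 (pregrown in raffinose, seeded at OD600=0.02 in galactose medium) exposed to compounds 24 hr at 30 deg C. Growth read by BacTiter-Glo luminescence; rescue of toxicity appears as increased signal.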
aSyn rescue: inhibitors of alpha-synuclein toxicity in yeast; Yeast expressing alpha-synuclein, growth rescue, BacTiter-Glo, 24 h; Potency, µM (doses to about 46.1 µM), most hits filed as activators; actives 0.14% (n = 370,000); AID 652106; also: nearly all actives have a fitted effect of over 65% in size
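Readout is rescue of growth in alpha-synuclein-expressing yeast, so inhibitors of toxicity appear as activators. Growth after 24 hr at 30 deg C in galactose medium is quantified by luminescence.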
Of the large screens only hits and unclear results are named; the others gave an inactive call. Rows were chosen to be rich in hits. Some 2.1% of all compounds tested hit in one or more screens of this group. Calls follow the shape of the dose curve; as a rule, active = well fitted curve in the direction sought with a large enough effect; inconclusive = small, poorly fitted or top-dose-only effect, or another doubt; inactive = no such curve, though single readings can be large; an effect the other way counts as inactive or inconclusive.

Cc1ccc(CCNS(=O)(=O)c2c(C)nc3sc(C)c(C)n3c2=O)cc1	none (no result: aSyn rescue)
CCc1ccc(NC(=O)CCn2c(=O)c3cccn3c3ccccc32)cc1	FUS suppressor inconclusive, TDP-43 yeast inh 13µM
Cc1ccccc1Nc1nc(N)nc(CSc2nc3ccccc3s2)n1	TDP-43 yeast inh 20µM (no result: FUS suppressor)
CC(=O)Nc1ccc(S(=O)(=O)Nc2nc3ccccc3nc2N2CCOCC2)cc1	none
COc1cccc2sc3ccc(C#Cc4ccc(N)cc4)cc3c(=O)c12	FUS suppressor 31.6µM
Nc1c(Cl)ncnc1N/N=C/c1ccc2ccccc2n1	TDP-43 yeast inh inconclusive, aSyn rescue 6.31µM
Cc1ccccc1N(C)S(=O)(=O)c1nnc(NC(=O)c2ccccc2F)s1	TDP-43 yeast inh 13µM
CCC(=O)N1CCc2cc(Br)cc(S(=O)(=O)N3CCN(c4ccccc4OC)CC3)c21	none (no result: aSyn rescue)
O=C(O)CNC(=O)/C=C/c1ccc(Cl)cc1Cl	none
CCC(C)(C)n1nnnc1C(c1ccncc1)N1CCC(Cc2ccccc2)CC1 (centres undefined)	none
COc1ccc(-c2ccccc2)cc1NCc1ccccc1C	none
CCOC(=O)c1c(CSc2ccc(C)cc2)oc2ccc(O)cc12	TDP-43 yeast inh 22µM
O=C(O)Cn1cc(C(=O)c2cccs2)c2ccccc21	none
Clc1cccc(N2CCN(c3ncnc4c3nc3n4CCCC3)CC2)c1	TDP-43 yeast inh 16µM (no result: aSyn rescue)
CCCCCCCCN1C(=O)[C@H](CC(=O)N2CCCCC2)C[C@@]2(C(=O)OC)CCCCC=C12	FUS suppressor inconclusive, aSyn rescue inconclusive
COc1ccc(C(C)=O)cc1CSc1nnc(Nc2ccc(C)cc2C)s1	TDP-43 yeast inh 20µM, aSyn rescue inconclusive
N#Cc1ccc(NC(=S)NC(=O)C2CC2)cc1	TDP-43 yeast inh 13µM, aSyn rescue inconclusive
Cc1nc(SCC(=O)Nc2nnc(C(C)C)s2)n[nH]1	none
Cc1ccc(-c2ccnc3c(Br)c(C)nn23)cc1	aSyn rescue inconclusive
NC(=O)c1ccc(-n2nnnc2Oc2ccccc2)cc1	none
CCN(CC)C(=O)c1cccc(-c2csc(C(C)(O)c3ccc(F)c(F)c3)n2)c1 (centres undefined)	FUS suppressor inconclusive, TDP-43 yeast inh 14µM
CCOC(=O)C1(C)CCN1C(=O)c1oc2ccccc2c1C (centres undefined)	none
CC(C)C(=O)Nc1ccc(/C=C2\C=Cc3ccccc32)cc1	none (no result: FUS suppressor, Abeta rescue, TDP-43 yeast inh)
Clc1cccc(CSc2ncn(-c3ccccc3)n2)c1	TDP-43 yeast inh 13µM
CC(=O)NCCC(=O)Nc1cc(S(=O)(=O)N2CCOCC2)ccc1N1CCCC1	none
O=C(/C=C/c1ccccc1)Nc1sc2c(c1C(=O)O)CCC2	none
COc1ccc(OC(C)C(=O)Nc2cccc([N+](=O)[O-])c2)cc1 (centres undefined)	TDP-43 yeast inh 10µM (no result: FUS suppressor)
COc1cc2ccccc2cc1C(=O)NC1CCCC1	TDP-43 yeast inh 13µM
O=C(/C=C/c1ccc(O)c(O)c1)OCCc1ccccc1	TDP-43 yeast inh 16µM, aSyn rescue 5.2µM
Cc1ccc(-n2cc3c(-c4cccc(Br)c4)nnc(C)c3n2)cc1	FUS suppressor inconclusive, TDP-43 yeast inh inconclusive
O=C(O)CN1C(=O)/C(=C/C=C/c2ccccc2)SC1=S	none
CCOc1cc(N2CCOCC2)c(OCC)cc1NS(=O)(=O)c1cc(NC(C)=O)ccc1OC	none
Cc1nnc(NC(=O)Cc2ccc(OCc3c(C)noc3C)cc2)s1	FUS suppressor 14.1µM
Cc1ccc(-c2onc(C)c2C)cc1S(=O)(=O)N1CCCCC1	TDP-43 yeast inh 22µM (no result: aSyn rescue)
COc1ccccc1CC1(C)C(=O)Nc2c(Cl)cccc21 (centres undefined)	TDP-43 yeast inh inconclusive, aSyn rescue inconclusive
CCOC(=O)CNC(c1ccccc1)c1cc(Br)ccc1NC(=O)CCN1CCOCC1 (centres undefined)	TDP-43 yeast inh 22.4µM
CCCCc1ccc(/C=C(\C#N)C(N)=S)s1	Abeta rescue inconclusive, TDP-43 yeast inh 20µM
COc1cccc(C(N)c2nc(-c3csc4ccccc34)cs2)c1 (centres undefined)	none
Cc1ccc(-n2c(C)nc3c(cnn3-c3ccc(C)c(C)c3)c2=O)cc1C	TDP-43 yeast inh inconclusive
O=C(OCc1cc(Cl)cc2c1OCOC2)c1cccnc1Cl	TDP-43 yeast inh inconclusive, aSyn rescue 16µM
COc1cc(/C=C/C(=O)c2ccc(C)cc2)ccc1OCC#N	TDP-43 yeast inh 20µM (no result: FUS suppressor)
Clc1cccc(OCc2nc(-c3ccncc3)no2)c1	TDP-43 yeast inh 11µM
CCN(CC)C(=O)CC[C@@H]1CC[C@]2(CCCN(Cc3nccs3)C2)O1	none (no result: Abeta rescue, TDP-43 yeast inh, aSyn rescue)
Fc1cccc(Cl)c1CSc1nnc(CNc2ccccc2)o1	TDP-43 yeast inh 17.8µM, aSyn rescue inconclusive
Cc1ccc(S(=O)(=O)CC(=O)Nc2nc(-c3ccccc3)cs2)cc1	TDP-43 yeast inh 10µM
O=C(Oc1cccc(C(=S)N2CCOCC2)c1)c1ccc([N+](=O)[O-])cc1[N+](=O)[O-]	TDP-43 yeast inh 11µM
CCCCC1Cc2[nH][nH]c(=O)c2C(c2ccc(Cl)cc2)O1 (centres undefined)	FUS suppressor inconclusive, TDP-43 yeast inh 11µM
O=C(NNC1=C(C(=O)C(F)(F)F)CCC1)c1ccccc1O	none
Cc1[nH]n(-c2ccccc2)c(=O)c1/C=N/O	none
S=C(NCc1ccccc1)NCc1ccccc1Cl	Abeta rescue 12.6µM, TDP-43 yeast inh inconclusive
Fc1ccccc1C1CC(c2ccco2)=Nc2ccccc2S1 (centres undefined)	TDP-43 yeast inh 22µM
Cc1cccc(OCC(=O)Nc2nc3c(s2)CC(C(C)(C)C)CC3)c1C (centres undefined)	none (no result: aSyn rescue)
CC1(Cc2ccc3c(c2)OCO3)C(=O)Nc2c(Cl)ccc(Cl)c21 (centres undefined)	TDP-43 yeast inh inconclusive, aSyn rescue 22µM
COc1ccc(CCN(C)C(=O)CN2C(=O)NC3(CCCc4ccccc43)C2=O)cc1OC (centres undefined)	none
Cc1ccc(-c2nc(C(=O)NCC3CCCO3)cc3c2[nH]c2ccccc23)cc1 (centres undefined)	TDP-43 yeast inh 25.1µM, aSyn rescue inconclusive
Cc1ccc(-c2onc(C)c2C)cc1S(=O)(=O)N1CCC(C)CC1	FUS suppressor inconclusive (no result: aSyn rescue)
Cc1onc(-c2c(F)cccc2Cl)c1C(=O)c1ccccc1O	none
O=C(NCc1ccccc1)c1cc(C2CCCN(C(=O)CCCc3ccccc3)C2)on1 (centres undefined)	TDP-43 yeast inh 35µM
CCCn1c(=S)[nH]c2cc(Cl)ccc21	Abeta rescue inconclusive, TDP-43 yeast inh inconclusive
NC(=S)Cc1ccc(Cl)cc1Cl	TDP-43 yeast inh 12.6µM
O=Cc1ccc(N2Cc3ccccc3C2)cc1	TDP-43 yeast inh 3.16µM
C=CCNC(=S)N1CCC2CC1c1c(Cl)cccc12 (centres undefined)	Abeta rescue inconclusive
O=[N+]([O-])c1ccc2[nH]c(O)c(N=NC(=S)Nc3cccnc3)c2c1	TDP-43 yeast inh 10µM
CCOC(=O)c1c(-c2ccccc2)oc2ccc(NS(=O)(=O)c3ccc(C)cc3C)cc12	none (no result: aSyn rescue)
